# According to PubChem BioAssay (EPA / NIEHS):
# Values joined by “and” are separate entries in the source; they are usually repeats but may differ in a detail not shown here. Equal values may be shown once. Records with an inconclusive call do not appear. Some structures have more than one record in an assay (separate samples or runs), and their calls can disagree. Active and inactive are the calls of the source. How the source made its calls: active means hit-call score of the fitted dose curve at least 0.9, where 1 is the maximum; inconclusive means response in the unintended direction; inactive means score below 0.9.
# Tests used:
# [1] = LTEA_HepaRG_LDH_cytotoxicity: Cytotoxicity Assessment in the Life Technologies and Expression Analysis (LTEA) Assay (AID 2283563);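 on AC50: LDH activity released into spent culture medium as a marker of cell death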
# Outline: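 Human HepaRG hepatic cells are treated with test chemicals for 48 h at up to 100 uM in 0.5% DMSO. Cytotoxicity is scored from medium LDH against the vehicle control.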
# [2] = TOX21_p53_BLA_p2_viability: Viability Assessment in the Tox21 HCT-116 p53 Agonism Beta-lactamase Assay, Phase 2 (AID 2283591);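 further: actives lower the ATP signal meaning cytotoxicity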
# Outline: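 Cytotoxicity readout: CellTiter-Glo ATP luminescence, 30 min at room temperature, after the beta-lactamase read. Cells were HCT116 exposed 16 h at 37C to compounds pin-transferred at 217-fold dilution from DMSO stocks.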
# [3] = target: Cellular tumor antigen p53 (Homo sapiens) (UniProt P04637); test: TOX21_p53_BLA_p2_ratio: Tox21 HCT-116 p53 Agonism Beta-lactamase Assay, Ratio, Phase 2 (AID 2283592)
# Chain of Cellular tumor antigen p53 (Homo sapiens) (P04637 whole entry, looked up): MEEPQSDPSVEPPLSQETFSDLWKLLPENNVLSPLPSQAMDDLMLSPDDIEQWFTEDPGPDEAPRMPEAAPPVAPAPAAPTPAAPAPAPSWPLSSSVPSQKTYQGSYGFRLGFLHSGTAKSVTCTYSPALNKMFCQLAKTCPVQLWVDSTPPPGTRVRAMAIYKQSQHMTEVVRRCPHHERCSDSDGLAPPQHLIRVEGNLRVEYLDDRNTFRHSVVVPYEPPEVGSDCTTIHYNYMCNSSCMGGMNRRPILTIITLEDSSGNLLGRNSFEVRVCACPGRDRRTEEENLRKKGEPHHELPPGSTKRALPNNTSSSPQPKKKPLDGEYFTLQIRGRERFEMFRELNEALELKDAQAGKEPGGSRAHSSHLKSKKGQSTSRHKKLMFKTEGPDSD
# Outline: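 An inducible beta-lactamase reporter in HCT116 cells signals p53 pathway activation. After 16 h chemical exposure at 37C, cells load CCF4-AM substrate for 2 h at room temperature; activity is the cleaved/uncleaved emission ratio relative to DMSO.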
# [4] = TOX21_p53_BLA_p3_viability: Viability Assessment in the Tox21 HCT-116 p53 Agonism Beta-lactamase Assay, Phase 3 (AID 2283593);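 further: cells exposed to compound for 16 h before reading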
# Outline: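 Cellular ATP was quantified by CellTiter-Glo luminescence, read after 30 min at room temperature. Beforehand, HCT116 cells (4000/well) received compound 5 h post-seeding, 217-fold diluted from DMSO, then incubated 16 h at 37C.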
# [5] = target: Cellular tumor antigen p53 (Homo sapiens) (UniProt P04637); test: TOX21_p53_BLA_p3_ratio: Tox21 HCT-116 p53 Agonism Beta-lactamase Assay, Ratio, Phase 3 (AID 2283596)
# Outline: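 HCT116 p53-bla cells (4000/well) given compound in DMSO (217-fold dilution) after 5 h, incubated 16 h at 37C. CCF4-AM substrate 2 h at room temperature; 460/530 nm emission ratio, gain fitted against DMSO.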
# [6] = TOX21_p53_BLA_p4_viability: Viability Assessment in the Tox21 HCT-116 p53 Agonism Beta-lactamase Assay, Phase 4 (AID 2283597);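 further: hits lower the luminescence signal meaning cytotoxicity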
# Outline: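 Compound exposure of HCT116 cells lasts 16 h at 37C, 5% CO2, with DMSO stocks diluted 217-fold. Cellular ATP is then quantified by CellTiter-Glo luminescence after 30 min at room temperature.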
# [7] = TOX21_p53_BLA_p5_viability: Viability Assessment in the Tox21 HCT-116 p53 Agonism Beta-lactamase Assay, Phase 5 (AID 2283600)
# Outline: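 Counter-readout for cytotoxicity: ATP-dependent luminescence from CellTiter-Glo, read in the beta-lactamase wells after 30 min at RT, following a 16 h compound exposure at 37C.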
# [8] = target: Cellular tumor antigen p53 (Homo sapiens) (UniProt P04637); test: TOX21_p53_BLA_p4_ratio: Tox21 HCT-116 p53 Agonism Beta-lactamase Assay, Ratio, Phase 4 (AID 2283601)
# Outline: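 Signal is the blue/green (460nm/530nm) ratio of cleaved versus uncleaved CCF4-AM substrate, read after 2 h substrate loading. Cells were HCT116 carrying the p53-responsive beta-lactamase reporter, dosed 16 h at 37C, 5% CO2; CellTiter-Glo measured in parallel.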
# [9] = Tanguay_ZF_120hpf_MORT_legacy: (Legacy) Oregon State University Tanguay Lab 120 Hour Post-fertilization zebrafish Assay for Mortality (AID 2283633);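 on AC50: fitted as increase in binary mortality versus DMSO negative control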
# Outline: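 Mortality endpoint from a multiplexed whole-embryo zebrafish screen. Dechorionated wild-type embryos received compound at 6 hpf and remained under static exposure at 28C until 120 hpf, with death noted as a present/absent call.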
# [10] = Tanguay_ZF_120hpf_YSE_legacy: (Legacy) Oregon State University Tanguay Lab 120 Hour Post-fertilization zebrafish Assay for Yolk Sac Edema (AID 2283634);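 on AC50: actives raise the incidence of yolk sac edema above the DMSO baseline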
# Outline: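 Readout: presence or absence of yolk sac edema at 120 hpf, fitted upward against DMSO controls. Exposure ran statically from 6 hpf in dechorionated embryos kept at 28C.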
# [11] = Tanguay_ZF_120hpf_AXIS_legacy: (Legacy) Oregon State University Tanguay Lab 120 Hour Post-fertilization zebrafish Assay for Body Axis Malformation (AID 2283635);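 on AC50: potency for an increased fraction of larvae scored with body axis malformation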
# Outline: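 Static 6–120 hpf chemical exposure of dechorionated wild-type 5D zebrafish, one per well at 28C; morphology endpoint scored binary at 120 hpf relative to DMSO control.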
# [12] = Tanguay_ZF_120hpf_EYE_legacy: (Legacy) Oregon State University Tanguay Lab 120 Hour Post-fertilization zebrafish Assay for Eye Malformation (AID 2283636)
# Outline: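 Read-out is binary presence or absence of eye malformation, scored by brightfield microscopy at 120 hpf. Single larvae were exposed from 6 hpf in embryo medium containing 0.64% DMSO, with DMSO as baseline.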
# [13] = Tanguay_ZF_120hpf_SNOU_legacy: (Legacy) Oregon State University Tanguay Lab 120 Hour Post-fertilization zebrafish Assay for Snout Malformation (AID 2283637)
# Outline: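 Snout malformation read as a yes/no call on brightfield images of 120 hpf larvae (Tropical 5D strain). Static exposure began at 6 hpf on dechorionated embryos in 0.64% DMSO, with gain of signal analysed versus DMSO controls.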
# [14] = Tanguay_ZF_120hpf_JAW_legacy: (Legacy) Oregon State University Tanguay Lab 120 Hour Post-fertilization zebrafish Assay for Jaw Malformation (AID 2283638);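 on AC50: active means more embryos with jaw malformation than DMSO controls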
# Outline: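 Static waterborne exposure of dechorionated wild-type (Tropical 5D) zebrafish from 6 to 120 hpf at 28C, 0.64% DMSO vehicle; 5uM trimethyltin chloride served as positive control. Jaw morphology recorded as binary at 120 hpf.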
# [15] = Tanguay_ZF_120hpf_OTIC_legacy: (Legacy) Oregon State University Tanguay Lab 120 Hour Post-fertilization zebrafish Assay for Otic Vesicle Malformation (AID 2283639)
# Outline: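 Embryos from 5D wild-type adults exposed in plates; DMSO 0.64% v/v final. Sealed, light-protected, 28C, static to 120 hpf. Otic vesicle malformation recorded as binary endpoint; gain-of-signal fitted vs DMSO.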
# [16] = Tanguay_ZF_120hpf_SOMI_legacy: (Legacy) Oregon State University Tanguay Lab 120 Hour Post-fertilization zebrafish Assay for Somite Malformation (AID 2283647)
# Outline: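 5D WT zebrafish; chorion removed 4 hpf; 1 embryo/well from 6 hpf; static exposure to 120 hpf, 28C, 0.64% DMSO final. Endpoint: somite malformation, binary, brightfield. Mortality excluded.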
# [17] = target: Cellular tumor antigen p53 (Homo sapiens) (UniProt P04637); test: TOX21_p53_BLA_p5_ratio: Tox21 HCT-116 p53 Agonism Beta-lactamase Assay, Ratio, Phase 5 (AID 2283599)
# Outline: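 Beta-lactamase reporter ratio (blue 460 nm over green 530 nm, 405 nm excitation) after 2 h CCF4-AM loading, in HCT-116 cells exposed 16 h at 37 C to compounds pinned at 217-fold dilution. Increases relative to DMSO baseline scored.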
# [18] = Tanguay_ZF_120hpf_PE_legacy: (Legacy) Oregon State University Tanguay Lab 120 Hour Post-fertilization zebrafish Assay for Pericardial Edema (AID 2283640)
# Outline: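 Read-out is the presence or absence of pericardial edema at 120 hpf under brightfield, with gain of signal fitted against DMSO controls. Larvae (5D wild-type) were statically exposed at 28C with 0.64% final DMSO.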
# [19] = Tanguay_ZF_120hpf_BRAI_legacy: (Legacy) Oregon State University Tanguay Lab 120 Hour Post-fertilization zebrafish Assay for Brain Malformation (AID 2283641)
# Outline: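 Brain malformation in Tropical 5D zebrafish was recorded as a binary endpoint after static compound exposure from early development to 120 hpf at 28C. Activity was analysed against DMSO as negative control.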
# [20] = ATG_XTT_Cytotoxicity: Cytotoxicity Assessment in the Attagene TRANS-FACTORIAL HepG2 Assay (AID 2283584)
# Outline: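 Transfect HepG2 with GAL4-UAS reporter units, dose compound, incubate 24 h, then measure viable cell number by XTT. Fit concentration response against DMSO baseline.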
structure (smiles),measurement,setting,value
CCCCCCCCOc1ccc(C(=O)c2ccccc2)c(O)c1,outcome,[1],inactive
same,outcome,[2],inactive
same,outcome,[3],inactive
same,outcome,[4],inactive
same,outcome,[5],inactive
same,outcome,[6],inactive
same,outcome,[7],inactive
same,outcome,[8],inactive
same,outcome,[9],inactive
same,outcome,[10],inactive
same,outcome,[11],inactive
same,outcome,[12],inactive
same,outcome,[13],inactive
same,outcome,[14],inactive
same,outcome,[15],inactive
same,outcome,[16],inactive
CC(=O)N1CCN(c2ccc(OC[C@H]3CO[C@](Cn4ccnc4)(c4ccc(Cl)cc4Cl)O3)cc2)CC1,AC50,[1],86.9 µM (active)
same,AC50,[2],56.7 µM (active)
same,outcome,[2],inactive
same,outcome,[3],inactive
same,AC50,[4],46.1 µM (active)
same,outcome,[4],inactive
same,AC50,[5],58.3 µM (active)
same,outcome,[5],inactive
same,AC50,[6],58.7 µM (active)
same,outcome,[6],inactive
same,AC50,[17],46.1 µM (active)
same,outcome,[17],inactive
same,AC50,[8],44.3 µM (active)
same,outcome,[8],inactive
same,outcome,[9],inactive
same,outcome,[10],inactive
same,outcome,[11],inactive
same,outcome,[13],inactive
same,outcome,[15],inactive
same,outcome,[16],inactive
CCCCCCCCCCCC[N+](C)(C)C,AC50,[1],90.4 µM (active)
same,AC50,[2],85.2 µM (active) and 79.6 µM (active) and 73.5 µM (active)
same,AC50,[3],14.7 µM (active) and 14.2 µM (active) and 14.1 µM (active)
same,AC50,[4],85.3 µM (active)
same,outcome,[4],inactive
same,AC50,[5],21 µM (active) and 16 µM (active) and 46.1 µM (active)
same,AC50,[6],83.2 µM (active) and 46 µM (active) and 46.1 µM (active)
same,AC50,[17],33.3 µM (active)
same,outcome,[17],inactive
same,AC50,[8],37.4 µM (active) and 17.3 µM (active) and 46.4 µM (active)
same,outcome,[9],inactive
same,outcome,[10],inactive
same,outcome,[11],inactive
same,outcome,[13],inactive
same,outcome,[14],inactive
same,outcome,[15],inactive
same,outcome,[18],inactive
same,outcome,[19],inactive
same,outcome,[16],inactive
CC(C)(c1cc(Br)c(O)c(Br)c1)c1cc(Br)c(O)c(Br)c1,AC50,[1],58.3 µM (active)
same,outcome,[20],inactive
same,AC50,[2],35.7 µM (active) and 46 µM (active)
same,AC50,[3],54.6 µM (active) and 64.2 µM (active) and 60.5 µM (active)
same,AC50,[4],55.7 µM (active) and 52.9 µM (active) and 46 µM (active)
same,AC50,[5],50.4 µM (active) and 63.7 µM (active) and 58.5 µM (active)
same,AC50,[6],34.3 µM (active) and 46 µM (active)
same,AC50,[8],58.8 µM (active) and 71.4 µM (active) and 63.2 µM (active)
same,AC50,[9],4.89 µM (active)
same,outcome,[10],inactive
same,outcome,[11],inactive
same,outcome,[12],inactive
same,outcome,[13],inactive
same,outcome,[14],inactive
same,outcome,[15],inactive
CCCCCCCCCC(=O)O,outcome,[1],inactive
same,outcome,[20],inactive
same,outcome,[2],inactive
same,outcome,[3],inactive
same,outcome,[4],inactive
same,outcome,[5],inactive
same,outcome,[6],inactive
same,outcome,[17],inactive
same,outcome,[8],inactive
same,outcome,[9],inactive
same,outcome,[10],inactive
same,outcome,[11],inactive
same,outcome,[12],inactive
same,outcome,[13],inactive
same,outcome,[14],inactive
same,outcome,[18],inactive
same,outcome,[16],inactive
O=CCCCC=O,outcome,[1],inactive
same,outcome,[2],inactive
same,outcome,[3],inactive
same,AC50,[4],83.5 µM (active) and 84.6 µM (active)
same,outcome,[4],inactive
same,AC50,[5],69.9 µM (active) and 37 µM (active)
same,outcome,[6],inactive
same,outcome,[8],inactive
same,outcome,[9],inactive
same,outcome,[10],inactive
same,outcome,[11],inactive
same,outcome,[12],inactive
same,outcome,[13],inactive
same,outcome,[14],inactive
same,outcome,[15],inactive
same,outcome,[18],inactive
same,outcome,[19],inactive
same,outcome,[16],inactive
Oc1ccc2ccccc2c1,outcome,[1],inactive
same,outcome,[20],inactive
same,outcome,[2],inactive
same,outcome,[3],inactive
same,outcome,[5],inactive
same,outcome,[7],inactive
same,outcome,[8],inactive
same,outcome,[9],inactive
same,AC50,[10],36.9 µM (active)
same,AC50,[11],55.2 µM (active)
same,AC50,[12],61.7 µM (active)
same,AC50,[13],34.8 µM (active)
same,AC50,[14],38.2 µM (active)
same,AC50,[15],47.3 µM (active)
same,outcome,[16],inactive
O=C(Nc1ccc(Cl)cc1)Nc1ccc(Cl)c(Cl)c1,AC50,[1],24.9 µM (active)
same,outcome,[2],inactive
same,AC50,[3],3.12 µM (active) and 5.23 µM (active) and 3.82 µM (active)
same,outcome,[4],inactive
same,AC50,[5],5.76 µM (active) and 4.62 µM (active) and 6.38 µM (active)
same,outcome,[6],inactive
same,outcome,[7],inactive
same,AC50,[8],4.01 µM (active) and 4.85 µM (active) and 6.48 µM (active)
same,outcome,[9],inactive
same,outcome,[10],inactive
same,outcome,[11],inactive
same,outcome,[13],inactive
same,outcome,[14],inactive
same,outcome,[15],inactive
same,outcome,[18],inactive
same,outcome,[16],inactive
CC(C)(C)c1csc(-c2cc3cc(OCc4ccccc4CC(=O)O)ccc3o2)n1,AC50,[1],76.6 µM (active)
same,outcome,[20],inactive
same,AC50,[2],25.5 µM (active)
same,AC50,[3],36.2 µM (active)
same,AC50,[4],46.1 µM (active)
same,AC50,[5],27.9 µM (active)
same,AC50,[6],46.1 µM (active)
same,AC50,[8],49.9 µM (active)
same,AC50,[9],25.9 µM (active)
same,outcome,[10],inactive
same,outcome,[11],inactive
same,outcome,[12],inactive
same,outcome,[14],inactive
same,outcome,[15],inactive
same,outcome,[18],inactive
same,outcome,[19],inactive
same,outcome,[16],inactive
OCCO,outcome,[1],inactive
same,outcome,[2],inactive
same,outcome,[3],inactive
same,outcome,[4],inactive
same,outcome,[5],inactive
same,outcome,[6],inactive
same,outcome,[17],inactive
same,outcome,[8],inactive
same,outcome,[9],inactive
same,outcome,[10],inactive
same,outcome,[11],inactive
same,outcome,[12],inactive
same,outcome,[13],inactive
same,outcome,[14],inactive
same,outcome,[19],inactive
